What was measured:
Test in all cases: PBM binding z-score (relative to random genomic background probes); higher = stronger binding; sequences stand for … in GC…GCGATTGACAGCGTAGAATGAAGG
[1] = test system: FXR:RXRa (NR concentration 270 nM, RXRa partner concentration 90 nM)
In short: (§1)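 Each nuclear receptor dimer, without ligand, was incubated for 1 h on custom Agilent 4×180K protein-binding microarrays. Binding was detected with antibodies against each partner (one per run), and scanned fluorescence was regression-normalized. The binding z-scores are referenced to random human genomic background probes.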

[2] = test system: LXRa:RXRa (NR concentration 270 nM, RXRa partner concentration 90 nM)
In short: as §1

[3] = test system: LXRa homodimer (NR concentration 270 nM)
In short: as §1

[4] = test system: LXRb:RXRa (NR concentration 270 nM, RXRa partner concentration 90 nM)
In short: as §1

[5] = test system: LXRb homodimer (NR concentration 270 nM)
In short: as §1

[6] = test system: PPARa:RXRa (NR concentration 270 nM, RXRa partner concentration 90 nM)
In short: as §1

[7] = test system: PPARg:RXRa (NR concentration 180 nM, RXRa partner concentration 90 nM)
In short: as §1

[8] = test system: PPARg:RXRa 270nM:90nM, anti-RXR (NR concentration 270 nM, RXRa partner concentration 90 nM)
In short: as §1

[9] = test system: PPARg:RXRa 30nM:10nM, anti-RXR (NR concentration 30 nM, RXRa partner concentration 10 nM)
In short: as §1

[10] = test system: PPARg:RXRa 90nM:30nM, anti-RXR (NR concentration 90 nM, RXRa partner concentration 30 nM)
In short: as §1

[11] = test system: PPARg:RXRa DBDmut IVT, anti-RXR (DBD mutation: RXRa K156A/R161A, NR concentration 270 nM, RXRa partner concentration 90 nM)
In short: as §1

[12] = test system: PPARg:RXRa IVT, anti-PPARg (NR concentration 270 nM, RXRa partner concentration 90 nM)
In short: as §1

[13] = test system: PPARg DBDmut:RXRa IVT, anti-PPARg (DBD mutation: PPARg1 K132A/R137A, NR concentration 270 nM, RXRa partner concentration 90 nM)
In short: as §1

[14] = test system: PPARg DBDmut IVT, anti-PPARg (DBD mutation: PPARg1 K132A/R137A, NR concentration 270 nM)
In short: as §1

[15] = test system: PPARg homodimer (NR concentration 180 nM)
In short: as §1

[16] = test system: PXR:RXRa (NR concentration 270 nM, RXRa partner concentration 90 nM)
In short: as §1

[17] = test system: PXR homodimer (NR concentration 270 nM)
In short: as §1

[18] = test system: RARa:RXR (NR concentration 270 nM, RXRa partner concentration 90 nM)
In short: as §1

[19] = test system: RARa homodimer (NR concentration 270 nM)
In short: as §1

[20] = test system: RARb:RXRa (NR concentration 270 nM, RXRa partner concentration 90 nM)
In short: as §1

| Sequence | PBM binding z-score [1] | PBM binding z-score [2] | PBM binding z-score [3] | PBM binding z-score [4] | PBM binding z-score [5] | PBM binding z-score [6] | PBM binding z-score [7] | PBM binding z-score [8] | PBM binding z-score [9] | PBM binding z-score [10] | PBM binding z-score [11] | PBM binding z-score [12] | PBM binding z-score [13] | PBM binding z-score [14] | PBM binding z-score [15] | PBM binding z-score [16] | PBM binding z-score [17] | PBM binding z-score [18] | PBM binding z-score [19] | PBM binding z-score [20] |
| --- | --- | --- | --- | --- | --- | --- | --- | --- | --- | --- | --- | --- | --- | --- | --- | --- | --- | --- | --- | --- |
| ATATGTAGGTTATCGGGTCACTCAGTTTGCGCAT | 2.62 | 2.95 | 1.49 | 2.89 | 1.3 | 5.02 | 7.63 | 6 | 3.64 | 5.8 | 7.7 | 7.75 | 1.5 | 2.23 | 3.69 | 3.61 | 4.7 | 3.72 | 1.9 | 2.68 |
| CTTTACGGGTCACTGACAGGTTATAGCATTTGGA | 5.62 | 5.09 | 1.02 | 3.91 | 0.469 | 5.46 | 5.06 | 5.14 | 2.12 | 4.01 | 4.85 | 4.95 | 0.913 | 1.44 | 2.33 | 3.9 | 0.619 | 5.01 | 0.972 | 4.14 |
| TCGGGTAGGTTACCAATGGGGCATTCAGCTTTCT | 0.661 | 1.91 | 0.192 | 1.61 | 0.113 | 1.22 | 0.0871 | 1.31 | 1.96 | 1.63 | 1.78 | 1.82 | 0.338 | -0.222 | 0.725 | 0.647 | -0.198 | 0.735 | 0.0772 | 1.41 |
| AGTCATAGTTCATCTAGGTAACGTAAGATATGCT | 2.22 | 2.66 | 1.11 | 1.59 | 0.357 | 2.84 | 2.87 | 3.22 | 1.32 | 2.47 | 0.73 | 2.74 | 1.12 | 0.57 | 1.23 | 2.03 | 1.24 | 1.78 | 0.89 | 3.26 |
| CCTAGTTGGTCAGGAGGTCACACCCCGGATATGA | 3.53 | 3.05 | 2.07 | 3.15 | 0.855 | 3.98 | 2.86 | 3.57 | 1.05 | 3.09 | 1.1 | 3.66 | 0.426 | 0.108 | 3.14 | 4.1 | 1.16 | 4.24 | 2.03 | 3.71 |
| TCGAGTAGGGTACCAATGGGGCATTCAGCTTTCT | -0.419 | -0.00421 | -0.466 | 0.0817 | -0.885 | 0.453 | -0.266 | 0.942 | 0.889 | 0.836 | 1.51 | 1.1 | -1.19 | -0.695 | -0.571 | -0.333 | -0.807 | -0.262 | -1.44 | 0.103 |
| GGAACGAGGGGAAGTTGATAGCAGAGTTTGATGG | 0.0996 | -0.26 | -0.307 | -0.0221 | -0.185 | 0.0181 | 0.515 | 0.29 | -0.0775 | 0.258 | 1.12 | 0.62 | 0.337 | 0.547 | 0.593 | 0.111 | 0.308 | -0.228 | 0.391 | 0.243 |

Source: the supplement of paper PMC6555819
